# Measured values published in the supplement of paper PMC12350171.
# Structures can show the parent of a compound that is named as a salt.
# Test system: Haemophilus parainfluenzae
# Test: growth AUC normalised to DMSO control (fraction of control); higher = less growth inhibition, active = hit call of the paper
# Details: 20 µM;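 active = AUC significantly below DMSO controls by Student t-fit with adjusted P under 0.01; inactive = not significantly reduced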
# Procedure, shortened: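 Three biological replicates were carried out, with OD578 read hourly for 24 h. Before inoculation at a starting OD578 of 0.01, pathogens were passaged anaerobically twice; plates were pre-reduced mGAM containing 20 μM compound and 1% DMSO, sealed with breathable membranes, and the Haemophilus parainfluenzae medium carried added hemin and NAD. Area under each growth curve was calculated by the trapezoidal rule up to the exponential-to-stationary transition and normalised to DMSO controls on the same plate.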
row,Structure (SMILES),growth AUC normalised to DMSO control
1,CC(C)N1CCN(c2ccc(OCC3COC(Cn4cncn4)(c4ccc(Cl)cc4Cl)O3)cc2)CC1 (stereo not drawn) [Terconazole],1.03 (inactive)
2,CCOC(=O)C1=C(C)NC(C)=C(C(=O)OC)C1c1cccc(Cl)c1Cl (stereo not drawn) [Felodipine],0.863 (inactive)
3,CN1CCN(CCCN2c3ccccc3Sc3ccc(Cl)cc32)CC1 [Prochlorperazine dimaleate],0.913 (inactive)
4,CC(Oc1c(Cl)cccc1Cl)C1=NCCN1 (stereo not drawn) [Lofexidine],0.993 (inactive)
5,CC(Cc1cccc(C(F)(F)F)c1)NCCOC(=O)c1ccccc1 (stereo not drawn) [Benfluorex],0.93 (inactive)
6,CC(=O)SCC(Cc1ccccc1)C(=O)NCC(=O)OCc1ccccc1 (stereo not drawn) [Racecadotril],0.986 (inactive)
7,CCS(=O)(=O)CCn1c([N+](=O)[O-])cnc1C [Tinidazole],0.987 (inactive)
8,CCCCOc1ccc(CC(=O)NO)cc1 [Bufexamac],1 (inactive)
9,CCN(CC)CCOC(=O)C(c1ccccc1)C1CCCCC1 (stereo not drawn) [Drofenine hydrochloride],0.992 (inactive)
10,C[C@@H](O)[C@H]1C(=O)N2C(C(=O)O)=C(SCCNC=N)C[C@H]12 [Imipenem],1.01 (inactive)
11,CN1CCCC(n2nc(Cc3ccc(Cl)cc3)c3ccccc3c2=O)CC1 (stereo not drawn) [Azelastine hydrochloride],0.994 (inactive)
12,CCN(CC)C(=O)c1ccc(O)c(OC)c1 [Ethamivan],1.03 (inactive)
13,CC(C)n1c(/C=C/C(O)CC(O)CC(=O)O)c(-c2ccc(F)cc2)c2ccccc21 (stereo not drawn) [Fluvastatin sodium salt],1 (inactive)
